# Values joined by “and” are separate entries in the source; they are usually repeats but may differ in a detail not shown here. Identical values can stand only once. Inconclusive results are not listed. Entries that show only a call come without a potency. Some structures have more than one record in an assay (separate samples or runs), and their calls can disagree. Active and inactive are the calls of the source. Unless noted, calls follow the shape of the dose curve; as a rule, active = well fitted curve in the direction sought with a large enough effect in the repeat runs; inconclusive = weak or mixed curves; inactive = no such curve, though single readings can be large; an effect the other way counts as inactive or inconclusive.
# Legend:
# [1] = qHTS assay to identify small molecule antagonists of the glucocorticoid receptor (GR) signaling pathway - cell viability counter screen (AID 720693); also: nearly all actives have a fitted effect of over 55% in size; also: potency is read from the fitted curve at half-maximal effect
# [2] = qHTS assay for identifying genotoxic compounds that show differential cytotoxicity against isogenic chicken DT40 cell lines with known DNA damage response pathways - wild type cell line (AID 743012); also: nearly all actives have a fitted effect of over 60% in size; also: potency is read from the fitted curve at half-maximal effect
# Outline: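 300 wt DT40 cells/well; cpd (DMSO) pintool-transferred after ~0.5 h at 37 C/5% CO2; 40 h incubation; CellTiter-Glo added, 30 min RT; luminescence read.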
# [3] = qHTS assay for identifying genotoxic compounds that show differential cytotoxicity against isogenic chicken DT40 cell lines with known DNA damage response pathways - Rev3 mutant cell line (AID 743014); also: nearly all actives have a fitted effect of over 55% in size; also: potency is read from the fitted curve at half-maximal effect
# [4] = qHTS assay for identifying genotoxic compounds that show differential cytotoxicity against isogenic chicken DT40 cell lines with known DNA damage response pathways - Rad54/Ku70 mutant cell line (AID 743015); also: nearly all actives have a fitted effect of over 60% in size; also: potency is read from the fitted curve at half-maximal effect
# [5] = qHTS assay to identify small molecule antagonists of the androgen receptor (AR) signaling pathway - cell viability counter screen (AID 743033; also: nearly all actives have a fitted effect of over 45% in size; also: potency is read from the fitted curve at half-maximal effect)
# [6] = qHTS assay to identify small molecule antagonists of the androgen receptor (AR) signaling pathway using the MDA cell line - cell viability counter screen (AID 743041; also: nearly all actives have a fitted effect of over 45% in size; also: potency is read from the fitted curve at half-maximal effect)
# Outline: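 qHTS viability read-out; MDA-kb2 AR-luc; R1881-stimulated; 16 h exposure at 37C, 0% CO2; CellTiter-Fluor, 30 min; fluorescence intensity.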
# [7] = biological target: Androgen receptor (Homo sapiens) (UniProt P10275); test: qHTS assay to identify small molecule agonists of the androgen receptor (AR) signaling pathway using the MDA cell line (AID 743040; also: nearly all actives have a fitted effect of over 20% in size)
# Chain of Androgen receptor (Homo sapiens) (P10275 whole entry, looked up): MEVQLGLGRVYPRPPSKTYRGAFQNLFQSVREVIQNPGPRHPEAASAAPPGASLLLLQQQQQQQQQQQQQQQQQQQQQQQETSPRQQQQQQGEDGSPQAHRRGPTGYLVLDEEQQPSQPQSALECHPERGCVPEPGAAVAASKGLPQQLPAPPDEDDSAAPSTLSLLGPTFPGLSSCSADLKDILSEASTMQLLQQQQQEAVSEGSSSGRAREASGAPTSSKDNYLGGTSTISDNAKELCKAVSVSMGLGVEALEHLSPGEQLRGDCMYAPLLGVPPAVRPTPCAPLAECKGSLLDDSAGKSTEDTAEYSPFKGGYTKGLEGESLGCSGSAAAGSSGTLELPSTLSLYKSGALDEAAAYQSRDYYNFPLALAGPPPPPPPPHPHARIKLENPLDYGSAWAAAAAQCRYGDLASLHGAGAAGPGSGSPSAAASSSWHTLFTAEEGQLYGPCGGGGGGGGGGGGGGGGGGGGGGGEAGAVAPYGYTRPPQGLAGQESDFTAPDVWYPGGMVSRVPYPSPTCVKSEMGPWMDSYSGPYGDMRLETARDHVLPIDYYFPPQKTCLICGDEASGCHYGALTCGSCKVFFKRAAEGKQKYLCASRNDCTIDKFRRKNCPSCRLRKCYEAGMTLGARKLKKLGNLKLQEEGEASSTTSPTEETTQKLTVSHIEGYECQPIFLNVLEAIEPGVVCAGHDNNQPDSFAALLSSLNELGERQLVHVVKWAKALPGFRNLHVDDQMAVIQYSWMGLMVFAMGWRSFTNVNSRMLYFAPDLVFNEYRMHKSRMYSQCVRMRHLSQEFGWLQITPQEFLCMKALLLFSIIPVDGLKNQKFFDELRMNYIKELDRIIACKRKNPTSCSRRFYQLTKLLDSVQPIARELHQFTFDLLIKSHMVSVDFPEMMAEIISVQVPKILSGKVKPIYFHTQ
# Outline: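 Agonist activity is measured as luciferase luminescence in human MDA-kb2 cells whose MMTV reporter responds to both AR and GR. Compounds in DMSO incubate 16 h at 37C, 0% CO2, and ONE-Glo is read after 30 min.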
# [8] = biological target: Androgen receptor (Homo sapiens) (UniProt P10275); test: qHTS assay to identify small molecule antagonists of the androgen receptor (AR) signaling pathway using the MDA cell line (AID 743042; also: nearly all actives have a fitted effect of over 55% in size; also: potency is read from the fitted curve at half-maximal effect)
# Outline: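 MDA-kb2 cells (human breast carcinoma, stably carrying an MMTV-luciferase reporter responsive to AR and GR) were plated at 3,000 cells/well and preincubated 5 hr at 37C, then given compound plus R1881 agonist for 16 h. ONE-Glo luminescence was read.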
# [9] = biological target: Androgen receptor (Homo sapiens) (UniProt P10275); test: qHTS assay to identify small molecule antagonists of the androgen receptor (AR) signaling pathway (AID 743035; active = well fitted inhibition curve with a large enough effect in the signal ratio in the repeat runs, not every such curve was filed as active; the % refers to the signal ratio; also: potency is read from the fitted curve at half-maximal effect)
# Outline: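 In this cell-based reporter screen, compounds were tested in concentration series against R1881-activated HEK293 cells expressing beta-lactamase under UAS control; after 16 h at 37C, FRET substrate was added and fluorescence read 2 h later.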
# [10] = biological target: Androgen receptor (Homo sapiens) (UniProt P10275); test: qHTS assay to identify small molecule agonists of the androgen receptor (AR) signaling pathway (AID 743036; active = well fitted activation curve with a large enough effect in the signal ratio in the repeat runs, with a control signal flat, not every such curve was filed as active; the % refers to the signal ratio)
# Outline: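 In this Tox21 qHTS, 2,000 HEK293 AR-bla cells per well were incubated with compounds for 16 h at 37C and 5% CO2. Fluorescence intensity was recorded 2 h after adding LiveBLAzer B/G FRET substrate at room temperature.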
SMILES,Potency [1],Potency [2],Potency [3],Potency [4],Potency [5],Potency [6],Potency [7],Potency [8],Potency [9],outcome [10]
CCN(C)N=O,inactive,inactive,inactive,inactive,inactive,inactive,–,–,–,–
Cn1cc[n+](C)c1 (tested in a mixture with another compound),inactive,inactive,inactive,inactive,inactive,inactive,–,–,–,–
c1ccc(CN2CCNCC2)cc1,inactive,inactive,inactive,inactive,inactive,inactive,–,–,–,–
CCOP(=O)(OCC)SCCSCC,inactive,inactive,inactive,inactive,inactive,inactive,–,–,–,–
N#Cc1ccc(Cl)cc1,inactive,inactive,inactive,inactive,inactive,inactive,–,–,–,–
COC(=O)C(Cl)C(=O)OC,inactive,inactive,inactive,inactive,inactive,inactive,–,–,–,–
CC[C@H]1C[C@H]2[C@@H]3CCC4=CC(=O)CC[C@@H]4[C@H]3CC[C@]2(C)[C@H]1O,inactive,16.8 µM (active),29.8 µM (active),21.1 µM (active),inactive,inactive,–,–,–,–
CC(Cl)C(C)Cl (stereo not drawn),inactive,inactive,inactive,inactive,inactive,inactive,–,–,–,–
COc1c(C(C)(C)C)cc([N+](=O)[O-])c(C)c1[N+](=O)[O-],inactive,inactive,inactive,inactive,inactive,inactive,–,–,–,–
ClCCCCBr,inactive,inactive,inactive,inactive,inactive,inactive,–,–,–,–
CCBr,inactive,inactive,inactive,inactive,inactive,inactive,–,–,–,–
C=CC(=O)OC,inactive,inactive,inactive,inactive,inactive,inactive,–,–,–,–
C=CC(=O)OC(C)(C)C,inactive,inactive,inactive,inactive,inactive,inactive,–,–,–,–
C#CCOC(C(=O)OCCN(C)C)(c1ccccc1)c1ccccc1,inactive,inactive,inactive,inactive,inactive,inactive,–,–,–,–
C=CC(C)=O,inactive,inactive,inactive,inactive,inactive,inactive,–,–,–,–
CC(Cl)Cl,inactive,inactive,inactive,inactive,inactive,inactive,–,–,–,–
CCOc1nc(F)cc2nc(S(=O)(=O)Nc3c(Cl)cccc3Cl)nn12,inactive,inactive,inactive,inactive,inactive,inactive,–,–,–,–
C=CC(=O)OCC(C)O (stereo not drawn),inactive,inactive,inactive,inactive,inactive,inactive,–,–,–,–
C=C(C#N)CCC#N,inactive,inactive,inactive,inactive,inactive,inactive,–,–,–,–
ClCC(Br)CBr (stereo not drawn),inactive,inactive,inactive,inactive,inactive,inactive,–,–,–,–
CN1[C@@H]2CC[C@H]1CC(OC(=O)c1cc(Cl)cc(Cl)c1)C2 (stereo partly drawn),inactive,3.76 µM (active),2.98 µM (active),5.96 µM (active),inactive,inactive,–,–,–,–

SMILES,Potency [1],Potency [2],Potency [3],Potency [4],Potency [5],Potency [6],Potency [7],Potency [8],Potency [9],outcome [10]
Cc1ccc(N)cc1C,inactive,inactive,inactive,inactive,inactive,inactive,–,–,–,–
CC(O)(CS(=O)(=O)c1ccc(F)cc1)C(=O)Nc1ccc(C#N)c(C(F)(F)F)c1 (stereo not drawn),inactive,26.6 µM (active),10.6 µM (active) and 28.3 µM (active),23.7 µM (active) and 28.3 µM (active),inactive,inactive,–,–,–,–
NCC(CC(=O)O)c1ccc(Cl)cc1 (stereo not drawn),inactive,inactive,inactive,inactive,inactive,inactive,–,–,–,–
CCOP(O)OCC,inactive,inactive,inactive,inactive,inactive,inactive,–,–,–,–
COC(=O)c1cncn1C(C)c1ccccc1 (stereo not drawn),inactive,inactive,inactive,inactive,inactive,inactive,–,–,–,–
CCC(Cl)CCl (stereo not drawn),inactive,inactive,inactive,inactive,inactive,inactive,–,–,–,–
O=C(O)COc1ccc(Cl)cc1,inactive,inactive,inactive,inactive,inactive,inactive,–,–,–,–
O=C(N[C@H](c1ccccc1)[C@@H]1CN2CCC1CC2)c1c(Cl)ccc(C(F)(F)F)c1Cl,inactive,22 µM (active),39.2 µM (active),24.7 µM (active),inactive,inactive,–,–,–,–
BrCCCCBr,inactive,inactive,inactive,inactive,inactive,inactive,–,–,–,–
C/C=C/C=O,inactive,inactive,inactive,inactive,inactive,inactive,–,–,–,–
O=C(O)C(F)(F)C(F)(F)C(F)(F)C(F)(F)C(F)(F)C(F)(F)C(F)(F)C(F)(F)C(F)(F)F,inactive,inactive,inactive,inactive,inactive,inactive,–,–,–,–
Cn1sc(Cl)cc1=O,inactive,inactive and 19.3 µM (active),inactive and 21.7 µM (active),inactive and 54.5 µM (active),inactive,inactive,–,–,–,–
COc1nn(C(=O)NS(=O)(=O)c2ccccc2OC(F)(F)F)c(=O)n1C,inactive,inactive,inactive,inactive,inactive,inactive,–,–,–,–
CC(C)(C)c1cc([N+](=O)[O-])cc([N+](=O)[O-])c1O,1.09 µM (active),19.3 µM (active),21.6 µM (active),19.3 µM (active),13.8 µM (active),24.3 µM (active),–,–,–,–
N#CCc1ccccc1,inactive,inactive,inactive,inactive,inactive,inactive,–,–,–,–
CC(=O)CCC(C)=O,inactive,inactive,inactive,inactive,inactive,inactive,–,–,–,–
CCCCc1c(C)nc(NCC)nc1OS(=O)(=O)N(C)C,inactive,15.4 µM (active),19.3 µM (active),15.4 µM (active),inactive,inactive,–,–,–,–
C=CCC1([C@H](C)CCC)C(=O)NC(=O)NC1=O,inactive,inactive,inactive,inactive,inactive,inactive,–,–,–,–
CC1C(=O)C[C@]2(C(C)C)C[C@H]12 (stereo partly drawn),inactive,inactive,inactive,inactive,inactive,inactive,–,–,–,–
C=CCN1CC[C@]23c4c5ccc(O)c4O[C@H]2C(=O)CC[C@@]3(O)[C@H]1C5,inactive,inactive,inactive,inactive,inactive,inactive,–,–,–,–
Clc1cc(Cl)c(Cl)c(Cl)c1,inactive,inactive,inactive,inactive,inactive,inactive,–,–,–,–

SMILES,Potency [1],Potency [2],Potency [3],Potency [4],Potency [5],Potency [6],Potency [7],Potency [8],Potency [9],outcome [10]
CC/C(=N\OC/C=C/Cl)C1=C(O)CC(C2CCOCC2)CC1=O (stereo not drawn),inactive,inactive,inactive,inactive,inactive,inactive,–,–,–,–
COC(=O)C(Br)CBr (stereo not drawn),inactive,inactive,inactive,inactive,inactive,inactive,–,–,–,–
CCCCCCC#N,inactive,inactive,inactive,inactive,inactive,inactive,–,–,–,–
CN1C(=O)NC(=O)C(C)(C2=CCCCC2)C1=O (stereo not drawn),inactive,inactive,inactive,inactive,inactive,inactive,–,–,–,–
ClC=C(Cl)Cl,inactive,inactive,inactive,inactive,inactive,inactive,–,–,–,–
CCCCOC(=O)c1ccccc1C(=O)OCc1ccccc1,inactive,inactive and 48.6 µM (active),inactive,51.4 µM (active),inactive,inactive,–,–,–,–
O=S(=O)(Cl)c1ccccc1,inactive,inactive,inactive,inactive,inactive,inactive,–,–,–,–
CCC(COC(=O)c1cc(OC)c(OC)c(OC)c1)(c1ccccc1)N(C)C (stereo not drawn),inactive,5.96 µM (active),3.35 µM (active),6.68 µM (active),inactive,inactive,–,–,–,–
COc1cc(CC(C)N)cc2c1OCO2 (stereo not drawn),inactive,inactive,inactive,inactive,inactive,inactive,–,–,–,–
C=COC(C)=O,inactive,inactive,inactive,inactive,inactive,inactive,–,–,–,–
O=[N+]([O-])c1ccc(F)c([N+](=O)[O-])c1,inactive,inactive,inactive,inactive,inactive,55 µM (active),–,–,–,–
COC1=CC(=O)O[C@@H](CCc2ccccc2)C1,inactive,inactive,inactive,–,inactive,inactive,inactive,inactive,–,–
COCC(C)N(C(=O)CCl)c1c(C)csc1C (stereo not drawn),inactive,inactive and 17.2 µM (active),inactive and 15.4 µM (active),inactive and 17.2 µM (active),inactive,inactive,–,–,–,–
c1ccc(C2CC2)c(OCC2=NCCN2)c1,inactive,inactive,–,inactive,inactive,inactive,inactive,inactive,inactive,inactive
O=C(NCc1cccnc1)Nc1ccc([N+](=O)[O-])cc1,inactive,inactive,inactive,–,inactive,inactive,–,–,–,–
ClCc1ccccc1,inactive,inactive,inactive,inactive,inactive,inactive,–,–,–,–
[O-][Cl+]O,inactive,inactive,inactive,inactive,inactive,inactive,–,–,–,–
COc1ccc(-c2ccccc2)cc1NNC(=O)OC(C)C,inactive,63.7 µM (active),71.5 µM (active),28.4 µM (active),–,inactive,inactive,71.5 µM (active),51 µM (active),–
C[C@@H]1CC[C@H]2[C@@H](C)C(=O)O[C@@H]3O[C@@]4(C)CC[C@@H]1[C@]32OO4,inactive,0.422 µM (active),0.473 µM (active),0.237 µM (active),–,–,inactive,1.33 µM (active),1.69 µM (active),inactive

# From PubChem BioAssay (Tox21)
